Data reported in PubChem BioAssay AID1210 (NMMLSC, 2008).
The source made the active and inactive calls.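 The calls were made as follows: active = blocks over 70% of labeled estradiol binding at 10 µM, or over a set limit at 100 nM; inactive = the rest.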

Each compound was assayed against Estrogen receptor beta (Homo sapiens) (UniProt Q92731) (assay: displacement of fluorescent estrogen from ERbeta – cell-based, Cos7 ERbeta-GFP, flow cytometry, primary screen (AID 1210;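 also: 0% = DMSO vehicle wells and 100% = complete loss of labeled estradiol signal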)). Settings: fluorescent estrogen binding, at 10 µM, stronger effect = higher value.
Chain of Estrogen receptor beta (Homo sapiens) (Q92731 whole entry, looked up): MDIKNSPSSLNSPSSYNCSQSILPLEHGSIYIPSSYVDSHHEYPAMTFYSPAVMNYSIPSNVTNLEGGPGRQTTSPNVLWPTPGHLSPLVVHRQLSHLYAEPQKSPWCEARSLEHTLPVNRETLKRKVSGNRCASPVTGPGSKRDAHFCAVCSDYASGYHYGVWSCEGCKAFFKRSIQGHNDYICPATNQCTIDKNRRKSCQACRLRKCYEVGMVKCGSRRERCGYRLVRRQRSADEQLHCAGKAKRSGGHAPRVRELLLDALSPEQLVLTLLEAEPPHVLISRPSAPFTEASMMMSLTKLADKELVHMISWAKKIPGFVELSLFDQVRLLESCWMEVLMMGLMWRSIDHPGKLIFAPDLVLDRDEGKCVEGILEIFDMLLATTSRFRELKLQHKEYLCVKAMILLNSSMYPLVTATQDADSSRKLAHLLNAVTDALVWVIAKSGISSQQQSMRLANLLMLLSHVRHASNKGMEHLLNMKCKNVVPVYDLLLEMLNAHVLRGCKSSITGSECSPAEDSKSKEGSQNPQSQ
In the case of `CC(=O)c1ccc(NCC(=O)N2CCN(c3ccccc3)CC2)cc1`, the inhibition was 72% (active).
For `Nc1ccc2nc(-c3cccs3)[nH]c2c1`, the inhibition was 50% (inactive).
For `Cc1ccc(N=Cc2ccc(O)cc2O)cc1F`, the inhibition was 34% (inactive).
For `Clc1ccc2c(c1)[C@H]1OCC[C@H]1[C@@H](c1ccco1)N2`, the inhibition was 0% (inactive).
`CCOC(=O)N1CCN(c2ccc(O)cc2)CC1` was tested, and the inhibition was 45% (inactive).
`Cc1ccc(-n2c(=O)c(C#N)cc3c(=O)n4cccc(C)c4nc32)cc1` was tested, and the inhibition was 72% (active).

Same assay, conditions: fluorescent estrogen binding, ligand binding inhibition, at 0.1 µM, stronger effect = higher value
`Cc1ccc2c(Cl)cc(Cl)c(OCC(=O)NCc3ccco3)c2n1` showed an inhibition of 38%.
`COc1cc(C(=O)Nc2nnc(-c3sccc3C)s2)cc(OC)c1OC` showed an inhibition of 34%.
In the case of `C=CCn1c(SCC(=O)NC(=O)NCc2ccco2)nc2sc(CC)cc2c1=O`, the inhibition was 10%.
With `CC1(C)Cc2c(sc3c4nnnn4c4nnnn4c23)CO1` the inhibition was 40%.
Work on `O=C(Nc1nccs1)c1ccc2nccnc2c1` yielded an inhibition of 25%.
`COc1cc(NC(=O)c2cccs2)c(C(=O)OCC(=O)NCc2ccco2)cc1OC` gave an inhibition of 47%.
In the case of `Oc1ccc(C=Nc2ccc(N3CCOCC3)cc2)c(O)c1`, the inhibition was 63%.
Work on `Cc1cnc(C(=O)OCC(=O)c2csc(N3CCCCC3)n2)cn1` yielded an inhibition of 23%.
`CCn1c(SCC(=O)Nc2cccc(F)c2)nnc1-c1cc2cc(Br)ccc2o1` showed an inhibition of 12%.
In the case of `CC(=O)c1ccc(NC(=S)N2CCC(O)CC2)cc1`, the inhibition was 23%.
Work on `Cc1cc(C)c2c(c1)NC(c1cc3c(cc1Br)OCO3)C1CC=CC21` (stereo not given) yielded an inhibition of 46%.
`Cc1ccc(S(=O)(=O)Cc2ccc(C(=O)O)o2)cc1` was tested, and the inhibition was 27%.
Work on `COC(=O)c1ccc2c(=O)n(CCCCCC(=O)NCc3ccc4c(c3)OCO4)c(=O)[nH]c2c1` yielded an inhibition of 20%.
`O=c1cc(O)c2sc(Nc3ccc(F)cc3)nc2[nH]1` gave an inhibition of 9%.
Work on `COc1ccccc1N1CCN(C(=O)c2cc3c(s2)CCC3)CC1` yielded an inhibition of 4%.
`O=C(CSc1nnc(SCC(=O)c2ccco2)s1)c1ccco1` gave an inhibition of 33%.
`O=C1C=CC(O)(c2cc(=O)c3c(O)cc(O)cc3o2)C=C1` gave an inhibition of 8%.
`CCOC(=O)CN1C(c2ccc(O)cc2)Nc2ccc(Br)cc2C1c1ccccc1` (stereo not given) was tested, and the inhibition was 23%.
`Nc1nc(N)c2sc3nc4c(cc3c2n1)CCC4` was tested, and the inhibition was 7%.
`COc1ccc2c(c1)C1C=CCC1C(c1cc3c(cc1Br)OCO3)N2` (stereo not given) gave an inhibition of 41%.
Work on `O=C(NNC(=O)c1ccc(SCC2CCCO2)c([N+](=O)[O-])c1)c1ccc(Cl)c([N+](=O)[O-])c1` (stereo not given) yielded an inhibition of 4%.
For `O=C(COC(=O)c1ccccc1Oc1ccccc1)NCc1ccco1`, the inhibition was 65%.
In the case of `COc1ccc(/C=N/NC(=O)c2nc(-c3ccccc3)cc(-c3ccccc3)n2)cc1O`, the inhibition was 81%.
With `Nc1ccc(-c2nc3c(Cl)c(N)ccc3[nH]2)cc1` the inhibition was 32%.
`C/C=C(/C(=C/C)c1ccc(O)cc1)c1ccc(O)cc1` showed an inhibition of 85%.
`COc1ccc(OC)c(NC(=O)CSc2nc3ccccc3c3nc4ccccc4n23)c1` gave an inhibition of 16%.
`COc1cc2c(cc1OC)C(Cc1ccc(O)cc1)N(C)CC2` (stereo not given) showed an inhibition of 6%.
`O=C(Cc1cccs1)Nc1ccc(S(=O)(=O)Nc2ncccn2)cc1` was tested, and the inhibition was 1%.
With `COc1ccc(Cc2nnc(NC(=O)Cc3cccs3)s2)cc1` the inhibition was 29%.
`O=C(Nc1cnn(C23CC4CC(CC(C4)C2)C3)c1)c1cnn2c(C(F)(F)F)cc(-c3ccco3)nc12` was tested, and the inhibition was 20%.
For `COC(=O)c1cc(-c2c(C)oc3cc(O)ccc3c2=O)c(C)o1`, the inhibition was 1%.
For `CCN1CCN(Cc2c(O)c(Cl)cc3c(C)cc(=O)oc23)CC1`, the inhibition was 8%.
For `Cc1cc(-c2nnc3sc(-c4ccc(Cl)cc4Cl)nn23)n[nH]1`, the inhibition was 38%.
With `CC(=O)c1ccc(NCC(=O)N2CCN(c3ccccc3)CC2)cc1` the inhibition was 41%.
`Nc1ccc2nc(-c3cccs3)[nH]c2c1` showed an inhibition of 34%.
Work on `Cc1ccc(N=Cc2ccc(O)cc2O)cc1F` yielded an inhibition of 15%.
For `Clc1ccc2c(c1)[C@H]1OCC[C@H]1[C@@H](c1ccco1)N2`, the inhibition was 4%.
For `CCOC(=O)N1CCN(c2ccc(O)cc2)CC1`, the inhibition was 34%.
`Cc1ccc(-n2c(=O)c(C#N)cc3c(=O)n4cccc(C)c4nc32)cc1` was tested, and the inhibition was 29%.
